# High-throughput results: PubChem, National Center for Advancing Translational Sciences (NCATS)
# Sfp PPTase inh – inhibitors of Bacillus subtilis Sfp phosphopantetheinyl transferase. Potency, µM, most hits filed as inhibitors. AID 1490. Biochemical Sfp PPTase activity, qHTS. Q9F4F7. 310,000 compounds, 3.5% hits;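 further: the enzyme is Sfp with the accession as filed and its product quenches rhodamine fluorescence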
#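 Reaction rates are the 30-min fluorescence difference (ex 525, em 598 nm) in wells containing 15 nM Sfp, 5 uM rhodamine-CoA and 12.5 uM BHQ-2-YbbR at pH 7.6 with 10 mM MgCl2.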
# L3MBTL1 inh – inhibitors of human L3MBTL1 | AlphaScreen L3MBTL1–H3K9me1 peptide binding | Potency, µM (titrated, usually from 57.1 µM), usual class: inhibitors | 230,000 compounds, 0.66% hits | AID 485360 | Q9Y468; further: nearly all actives have a fitted effect of over 60% in size
#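 L3MBTL1 50 nM + b-AHA-H3(1-15)K9me1 75 nM, 30 min RT; compound added, 30 min RT; streptavidin donor/Ni-chelate acceptor beads 10 ug/mL each final, 30 min RT dark; AlphaScreen read.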
# G9a inh – inhibitors of human histone lysine methyltransferase G9a | Q96KQ7 | G9a H3K9 monomethylation, AlphaScreen, 2 h | Potency, µM (titrated, usually from 102 µM), usual class: inhibitors | 350,000 compounds, 8.8% hits; further: nearly all actives have a fitted effect of over 75% in size
#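 Compounds were preincubated with 20 nM G9a for 15 min, after which biotinylated H3K9 peptide (500 nM) and SAM (20 uM) started a 2 h room-temperature reaction. Monomethylated product was quantified by antibody-based AlphaScreen chemiluminescence.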
# JMJD2A Tudor inh – blocks the human JMJD2A Tudor domain; AlphaScreen JMJD2A-Tudor / H3K4me3 peptide binding; Potency, µM (series often up to 114 µM), hits mostly inhibitors; 390,000 compounds, 4.4% hits; AID 504339; further: nearly all actives have a fitted effect of over 50% in size
# HP1b chromo inh – blocks HP1-beta chromodomain binding to methylated histone tails | Potency, µM (doses to about 114 µM), most hits filed as inhibitors | P83916 | 390,000 compounds, 0.56% hits | AlphaScreen HP1-beta / biotin-H3K9me3 peptide binding | AID 540317; further: nearly all actives have a fitted effect of over 70% in size
#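 AlphaScreen: HP1-beta (50 nM) preformed 30 min with biotin-H3(1-18)K9me3 peptide (50 nM) in PBS pH 7.4, 0.01% Tween-20. Compound added for 30 min at RT, then streptavidin donor/nickel chelate acceptor beads (10 ug/mL) for 30 min.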
# BAZ2B inh – inhibitors of human BAZ2B bromodomain; Q9UIF8; AlphaScreen BAZ2B-H3K14Ac peptide displacement; Potency, µM (highest dose often 114 µM), actives largely listed as inhibitors; 360,000 compounds, 4.4% hits; further: nearly all actives have a fitted effect of over 60% in size
#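 AlphaScreen displacement: compounds (up to 110uM) incubated 30 min at room temperature with a preformed 50 nM BAZ2B/50 nM biotinylated H3K14Ac peptide complex in PBS pH 7.4 with Tween-20. Donor and acceptor beads at 10 ug/mL final added, 20 min light-protected before reading.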
# Hits are given with their value; n = inactive; u = inconclusive; x = no result given; [ ] = another dose, or the depositor's remark. Compounds with a hit are over-represented: about 12% of the library has one in this group of screens. The call rests on the fitted dose curve; in most records, active means well fitted curve in the direction sought with a large enough effect; inconclusive means small, poorly fitted or top-dose-only effect, or another doubt; inactive means no such curve, though single readings can be large; an effect the other way counts as inactive or inconclusive.
SMILES,Sfp PPTase inh,L3MBTL1 inh,G9a inh,JMJD2A Tudor inh,HP1b chromo inh,BAZ2B inh
O=[N+]([O-])c1cc(S(=O)(=O)Nc2ccccc2)ccc1Nc1ccccc1,x,x,x,22µM,u,x
CCn1c2ccccc2c2cc(CNCc3ccc(OC)cc3OC)ccc21,22.4µM,n,39.8µM,u,u,44.7µM
CC(O)CC(C)O (stereo not given),x,n,n[0.501 µM],n,n,n
O=C(Nc1ncn[nH]1)c1cccc(F)c1,x,n,n[2.33 µM],u,x,50.1µM
CN1C(=O)c2ccccc2Sc2ccc(NC(=O)COc3ccc(F)cc3)cc21,x,x,n,n,n,n
COc1cccc(CCNC(=O)C2CCC(=O)N(Cc3cccc(OC)c3)C2)c1 (stereo not given),n,x,n,n,n,n
COc1cccc(C(=O)NNc2c3ccccc3nc3ccccc23)c1,n,x,n,u,n,u
Cc1cccc(-c2nc3c4ccccc4nc(N4CCN(c5cccc(Cl)c5)CC4)n3n2)c1,x,x,n,n,n,n
Cn1c(=O)n2n(c1=O)[C@H]1[C@H](O)[C@H]3O[C@@H]3/C(=N/OCc3ccccc3)[C@@H]1CC2,n,x,x,x,x,x
CN(C)CCNC(=S)Nc1ccc(-c2nc3ccccc3[nH]2)cc1,n,n,50µM,n,n,n
CSc1ccc(Cl)c(C(=O)Nc2ccc(N3CCOCC3)cc2)c1,n,n,50µM,n,n,u
CCc1cccc(C)c1NC(=O)Cn1nnc(-c2nc(-c3ccccc3F)no2)c1N,x,x,u,n,n,56µM
Cc1ccc(-n2nc(C)c(C(=O)NCCCN3CCN(c4ccc(F)cc4)CC3)c2-n2cccc2)cc1,x,x,u,45µM,n,40µM
CCn1c(NCc2ccc(N(C)C)cc2)nc2ccccc21,n,n,20µM,u,n,u
COc1ccccc1CNc1nc(-c2ccco2)nn1C(=O)c1ccccc1[N+](=O)[O-],x,x,11.2µM,u,n,u
Cc1cc(C)n(-c2ccc(C(F)(F)F)cc2[N+](=O)[O-])n1,n,x,n,n,n,n
O=C1c2ccccc2C(=O)N1Nc1ccccc1,n,n,n[0.0925 µM],n,n,n
COc1ccccc1-c1nccc(NCc2cccnc2)n1,u,x,n[0.501 µM],x,x,x
O=C(NC1c2ccccc2-c2ccccc21)c1ccco1,n,n,n,56.2µM,n,n
CCOC(=O)Cn1c(=O)oc2cc(S(=O)(=O)N(C)c3cccc(C)c3)ccc21,n,x,n,n,n,n
Cc1cc(=O)c(C(=O)O)cn1Nc1ccc(Cl)cc1,n,x,u,n,n,n
CCOC(=O)c1c(C)[nH]c(C)c1S(=O)(=O)N1CCC(C(=O)Nc2ccc(C)cn2)CC1,x,x,n,n,n,n
Oc1c(CN2CCCCC2)ccc2cccnc12,x,x,x,20µM,n,x
Cc1ccc(C2/C(=C(\O)c3ccc4c(c3)OCCO4)C(=O)C(=O)N2Cc2cccnc2)cc1 (stereo not given),n,x,56µM,n,n,n
CC(=O)c1ccc(-n2ccc(=O)cc2)cc1,n,x,n,n,n,n
SMILES,Sfp PPTase inh,L3MBTL1 inh,G9a inh,JMJD2A Tudor inh,HP1b chromo inh,BAZ2B inh
O=C(O[C@@H]1Cc2c(O)cc(O)cc2OC1c1ccc(O)c(O)c1)c1cc(O)c(O)c(O)c1 (stereo not given in full),50.1µM,x,x,x,x,x
COC(=O)c1sccc1-c1ccc(/C=N/OC(=O)c2ccccc2)o1,50µM,n,n,n,n,n
CCOC(=O)C1=C(O)/C(=C/c2ccc(CNC(=O)C(=O)Nc3ccc(C)cc3)o2)N=C1C,39.8µM,x,31.6µM,n,n,50.1µM
Cc1ocnc1C(=O)Nc1ccc(Cl)cc1,n,n,u,n,n,n
CCOC(=O)c1c[nH]c(=S)n1C,u,n,22.4µM,31.6µM,n,n
COc1ccc(N2CCN(CCN3C(=O)c4ccccc4C3=O)CC2)cc1,n,x,n,n,n,n
CCCCNC(=S)Nc1ccc(Oc2ccccc2)cc1,50µM,n,n,n,n,n
Cc1cccc(-n2cc(C(=O)O)c(=O)cc2C)c1,n,n,22.4µM,44.7µM,n,n
CC[C@H](C)[C@H](NC(=O)[C@H](Cc1ccc(O)cc1)NC(=O)CNC(=O)[C@@H]1CCCN1C(=O)[C@H](CC(=O)O)NC(=O)[C@@H](N)CS)C(=O)NCC(=O)N[C@@H](CO)C(=O)N[C@@H](CCCN=C(N)N)C(N)=O,n,x,x,x,x,x
CC(C)NC(=O)Cn1nc(N2CCN(c3ccccc3)CC2)ccc1=O,x,x,n,n,n,n
COc1ccc2cc(-c3[nH]ncc3CN3CCCC3c3nonc3C)ccc2c1 (stereo not given),n,n,n,79.4µM,n,u
COc1ccc(/C=C/C(=O)OCCC(C)C)cc1,n,x,n,x,x,x
CCOc1ccc(NCc2cccn2-c2nnc(N3CCC(C(=O)NCCCN4C(C)CCCC4C)CC3)s2)cc1 (stereo not given),n,x,39.8µM,56.2µM,n,39.8µM
O=C(Nc1ccc(N2CCOCC2)c(Cl)c1)c1ccc(Cl)cc1,n,x,n,n,n,n
COCCNC(=O)CSc1cc(-c2ccccc2)c2ccc(OC)cc2n1,n,n,22µM,n,n,n
O=C(CCN1C(=O)/C(=C/c2ccc(Cl)cc2)SC1=S)Nc1cccc(C(=O)O)c1,n,x,45µM,50µM,n,32µM
Cc1ccccc1-n1nnnc1SCc1cc(=O)n2ccsc2n1,n,n,n,n,n,x
CSc1ccc(OC2CCN(Cc3ccccc3)CC2)cc1,n,n,n,u,n,n
CC[C@H](C)[C@H](NC(=O)[C@H](Cc1ccc(O)cc1)NC(=O)[C@@H](NC(=O)[C@H](CCCN=C(N)N)NC(=O)[C@@H](N)CC(=O)O)C(C)C)C(=O)N[C@@H](Cc1ccc(N)cc1)C(=O)N1CCC[C@H]1C(=O)N[C@@H](Cc1ccccc1)C(=O)O,n,x,x,x,x,x
Cn1c(N)c(C(=O)Nc2ccc(-c3ccccc3)cc2)sc1=S,3.16µM,n,8.91µM,50.1µM,u,50.1µM
C#CCOCCOCCOCCNc1nc(N2CCN(C(=O)[C@H](CCCCN)n3cc([C@@H](N)C(C)CC)nn3)CC2)nc(N2CCN(C(=O)[C@H](Cc3cc4ccccc4[nH]3)n3cc([C@@H](N)CC(C)C)nn3)CC2)n1 (stereo not given in full),n,n,u,35µM,n,32µM
CCN1CCc2nc3sc(C(=O)Nc4cccc(Cl)c4C)c(N)c3cc2C1,x,x,u,u,n,n
O=[N+]([O-])c1ccc(C(=Nc2cccc3ccccc23)N2CCOCC2)cc1,n,n,45µM,u,u,50µM
CCN(CC)c1ccc(/C=N\N2CCN(Cc3ccc(C)cc3)CC2)cc1,n,u,7.08µM,22.4µM,20µM,17.8µM
CCOCCCNC1=C(Cl)C(=O)c2ccccc2C1=O,45µM,u,x,13µM,18µM,40µM
SMILES,Sfp PPTase inh,L3MBTL1 inh,G9a inh,JMJD2A Tudor inh,HP1b chromo inh,BAZ2B inh
CCOc1ccc(C2=Nn3c(nnc3-c3ccccn3)SC2)cc1,u,u,u,35µM,n,20µM
c1ccc(-n2nnnc2-c2cccc3ccccc23)cc1,x,x,x,n,n,x
CCC(=O)Nc1ccc(C(=O)CSc2nc3ccccc3[nH]2)cc1,n,n,u,n,n,n
Cc1occc1-c1nnc(SCC(=O)NCCc2ccccc2)o1,n,n,n,n,n,n
CC(=O)N1C(C(=O)O)Cc2c([nH]c3ccccc23)C1C (stereo not given),n,n,x,n,n,n
CCOC(=O)c1ccc(NC(=O)CC(=O)Nc2ccc3nc4n(c(=O)c3c2)CCCCC4)cc1,x,x,n,n,n,n
O=C(CN1CCN(S(=O)(=O)c2ccc(Cl)cc2)CC1)Nc1ccc2c(c1)OCCO2,n,n,50µM,n[11.4 µM],n,n
CCc1ccc(-c2nc3c(=O)n(C)c(=O)nc-3n(CC)n2)cc1,x,x,x,n,n,x
Oc1ccccc1C(=S)N1CCCCC1,n,n,10µM,n,n,n
